Unmarked numbers belong to inactive results. Inconclusive results are not listed. Active and inactive are the calls of the source. Unless noted, calls come from the whole dose curve; as a rule, active = well fitted curve in the direction sought with a large enough effect in the repeat runs; inconclusive = weak or mixed curves; inactive = no such curve, though single readings can be large; an effect the other way counts as inactive or inconclusive.

The nature of assay [1]: qHTS assay for small molecules that induce genotoxicity in human embryonic kidney cells expressing luciferase-tagged ATAD5 (AID 651632). Note: nearly all actives have a fitted effect of over 15% in size. An outline of the steps: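 ATAD5-luc HEK293T, 2,000 cells/well; cpd or DMSO pin-transferred; 16 hr, 37C/5% CO2; Amplite 30 min RT; luminescence.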
For orientation: qHTS replaces the single test concentration by a dilution series.

Assay [2] is described as follows: qHTS assay for small molecule agonists of the p53 signaling pathway - cell viability (AID 651633; calls by dose curve;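 note: p53RE-bla HCT reporter cells with a stable beta-lactamase p53 reporter; series mostly up to about 83 µM; nearly all actives have a fitted effect of over 30% in size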). An outline of the steps: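 p53RE-bla cells, seeded at 4,000 per well and rested 5 h at 37 C/5% CO2, received compounds in DMSO for 16 h at 37 C. CellTiter-Glo was then added, and luminescence was read after 30 min at room temperature to gauge cytotoxicity.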
Assay [3] in a line: qHTS assay for small molecules that induce genotoxicity in human embryonic kidney cells expressing luciferase-tagged ATAD5 - cell viability (AID 651634; calls by dose curve; note: nearly all actives have a fitted effect of over 25% in size; note: potency is the fitted concentration of half-maximal effect). The method, boiled down:
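Fluorescence from CellTiter-Fluor, reporting protease activity within live cells, served as the viability read-out. HEK293T cells carrying luciferase-tagged ATAD5 had been treated with compound for 15.5 hr at 37C.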

A short description of assay [4]: qHTS assay for small molecule disruptors of the mitochondrial membrane potential - cell viability (AID 720634; calls by dose curve;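 note: human HepG2 liver cancer cells; series mostly up to about 83 µM; nearly all actives have a fitted effect of over 20% in size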). The method, boiled down: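 Cells: HepG2, 2,000/well, attached overnight. Compound 1 hr, 37 C/5% CO2. +m-MPI dye, +CellTiter-Glo 30 min RT. Readout: luminescence (ATP).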
Assay [5] in a line: qHTS assay to test for compound auto fluorescence at 590 nm (red) in HepG2 cells (AID 720674). The method, boiled down: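 Rose Bengal sodium served as the red fluorophore standard. HepG2 monolayers (overnight attachment, MEM with 10% FBS) were exposed to test compounds for 1 hr at 37 C and read at Ex 540/Em 590 nm.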
Assay [6] in a line: qHTS assay to test for compound auto fluorescence at 535 nm (green) in HepG2 cells (AID 720675).
Assay [7] can be described thus: qHTS assay to test for compound auto fluorescence at 460 nm (blue) in HEK293 cells (AID 720678). The method, boiled down:
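Intrinsic compound fluorescence is recorded in live HEK293 cultures after overnight incubation at 37C, 5% CO2, using excitation 405 nm and emission 460 nm. Values are referenced to triamterene.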

A short description of assay [8]: qHTS assay to test for compound auto fluorescence at 590 nm (red) in HEK293 cells (AID 720679). The method, boiled down: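 Red autofluorescence, HEK293 cells: 2,000 cells/well; attach 4-5 hr 37C; add 23 nL cpd or DMSO; incubate o/n 37C 5% CO2; read Ex540/Em590; Rose Bengal sodium reference.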
Assay [9] can be described thus: qHTS assay for small molecule disruptors of the mitochondrial membrane potential (AID 720635). Note: potency is the fitted concentration of half-maximal effect. The method, boiled down:
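HepG2 cells (2,000/well) attached overnight at 37C, then took compound for 1 hr at 37C, 5% CO2. Mito-MPS dye was added for 30 min; fluorescence was read at 490/535 nm (monomers) and 540/590 nm (aggregates).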
% is set by controls: 0 for no effect and ±100 for the full control effect.

On to `Cc1ncc([N+](=O)[O-])n1CC(O)CCl` (stereo not drawn), for which the molecule was called inactive in assay [1], in assay [2] and in [4]. In assay [3], the Potency entry is “inactive”. The fluorescence, relative to Rose Bengal in assay [5] is -0.0192% [at 18.6 µM]. For the same molecule, the fluorescence, % of fluorescein control in [6] is -0.155% [at 18.6 µM]. In addition, the fluorescence, % of triamterene in assay [7] was -0.195% [at 18.6 µM]. In addition, in assay [8], the fluorescence, % of fluorescent control is -0.364% [at 18.6 µM].
For the molecule `C=CCOc1c(Br)cc(Br)cc1Br`, the molecule was classed as inactive in assay [1], in assay [2], in [4], in assay [5], in assay [6] and in assay [7]. The result in assay [8] was inactive. For the same molecule, in assay [3], the Potency result is “inactive”.
`CCCOCCOCCOCCO`: the molecule was called inactive in [1], in assay [2], in [4], in assay [5], in [6] and in assay [7]. In addition, the call in assay [8] was inactive. The Potency result in assay [3] was “inactive”.
On to `O=P(O)(O)OCC(O)CO` (stereo not drawn), for which the result in assay [1], in [2], in assay [4], in [5], in assay [6] and in assay [7] was inactive. In addition, the result in assay [8] was inactive. The Potency result in assay [3] and in assay [9] was “inactive” throughout.
As for `CC(=O)c1ccc(OCC(=O)N2CCCCC2)cc1`, the result in assay [1], in [2], in assay [4], in assay [5], in [6] and in [7] was inactive. Moreover, in assay [8], the call was inactive. Moreover, in assay [9], the Potency entry is “inactive”.
Take `CNC(=O)C(c1ccccc1)c1ccccc1`: the molecule was called inactive in assay [1], in assay [2], in [4], in assay [5], in assay [6] and in assay [7]. Also, in assay [8], the result was inactive. Further, the Potency result in assay [3] is “inactive”.
As to `C=CCOCC(O)CCl` (stereo not drawn), the molecule was called inactive in assay [1], in assay [2], in [4], in assay [5], in assay [6] and in assay [7]. Besides, in assay [8], the result was inactive. Also, the Potency result in assay [3] was “inactive”.
With `O=C(O)c1c(Cl)ccc(Cl)c1Cl`, the molecule was called inactive in assay [1], in assay [5], in assay [6], in [7] and in [8]. Further, the Potency entry in assay [3] was “inactive”.
Take `Nc1ccc(/C=C/c2ccc(N)cc2S(=O)(=O)O)c(S(=O)(=O)O)c1`: the molecule was classed as inactive in assay [2], in assay [4], in assay [5], in [6], in assay [7] and in assay [8]. In addition, the Potency entry in assay [9] is “inactive”.
`C=CCOc1c(Br)cc(C(C)(C)c2cc(Br)c(OCC=C)c(Br)c2)cc1Br`: the outcome in assay [2], in [4], in assay [5], in [6], in assay [7] and in assay [8] was inactive. Besides, the Potency entry in assay [3] and in assay [9] was “inactive” in each case.
In the case of `C[CH2][Ge]([Cl])([CH2]C)[CH2]C`, the molecule was called inactive in [2], in assay [4], in [5], in assay [6], in assay [7] and in assay [8].
Take `Cc1nc2ccccc2c(=O)o1`: the outcome in assay [1], in assay [2], in assay [4], in [5], in [6] and in assay [7] was inactive. In assay [8], the molecule was called inactive.
For `CCCCCCCC[Si](OCC)(OCC)OCC`, the molecule was classed as inactive in assay [1], in assay [4], in assay [5], in [6], in assay [7] and in assay [8].
As for `O=S(=O)(O)SSS(=O)(=O)O`, the outcome in [1], in assay [2], in [4], in [5], in [6] and in assay [7] was inactive. For the same molecule, the outcome in assay [8] was inactive.
For the molecule `COc1cc2c(Nc3ccc(Br)cc3F)ncnc2cc1OCC1CCN(C)CC1`, the Potency in assay [3] is 13.3 µM (active). For the same molecule, the molecule was called inactive in assay [4], in assay [5], in assay [6], in assay [7] and in assay [8].
Turning to `Cc1cccc(NC(=S)N(C)C)c1`, in assay [3], the Potency result was “inactive”. For the same molecule, the molecule was called inactive in assay [4], in assay [5], in assay [6], in [7] and in assay [8].
On to `C[C@H](CCC(=O)O)[C@H]1CC[C@H]2[C@@H]3[C@H](O)C[C@@H]4C[C@H](O)CC[C@]4(C)[C@H]3C[C@H](O)[C@]12C`, for which the call in [1], in [4], in assay [5], in assay [6], in assay [7] and in assay [8] was inactive. Moreover, the Potency entry in [3] and in assay [9] was “inactive” each time.
As for `CCCCCCCCCCCCCC(=O)OC`, the call in [1], in assay [5], in assay [6], in assay [7] and in assay [8] was inactive. The Potency entry in assay [3] is “inactive”.
Take `C[C@@H]1C[C@H]2[C@@H]3C[C@H](F)C4=CC(=O)C=C[C@]4(C)[C@@]3(F)[C@@H](O)C[C@]2(C)[C@@]1(O)C(=O)CO`: the outcome in [2] and in assay [4] was inactive. Also, the Potency entry in assay [3] was “inactive”. For the same molecule, the fluorescence, relative to Rose Bengal in assay [5] was -0.458% [at 18.6 µM]. In addition, the fluorescence, % of fluorescein control in [6] is 0.0352% [at 18.6 µM]. For the same molecule, in assay [7], the fluorescence, % of triamterene is -0.0057% [at 18.6 µM]. Further, in [8], the fluorescence, % of fluorescent control is -0.084% [at 18.6 µM].
For `O=[Si]=O`, the molecule was called inactive in assay [1], in [4], in assay [5], in assay [6], in assay [7] and in [8]. The Potency entry in assay [3] and in [9] was “inactive” in each case.
With `COc1cccc2sc(N)nc12`, the call in [1], in assay [4], in [5], in assay [6], in [7] and in assay [8] was inactive. Moreover, the Potency entry in assay [3] was “inactive”. Besides, the Potency in assay [9] is 43.5 µM (active).
